IL1B secr inh: inflammasome signaling inhibition, IL-1 beta readout; THP-1 LPS/ATP IL-1B secretion, AlphaLISA, 16 h; active compounds read low; activity change, % at 57.5 µM; actives 4.7% (n = 360,000); AID 743279; in the data active means activity change below about -50%; inconclusive means mostly about -30% to -49%
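Secreted IL-1B measured by AlphaLISA bead assay after 16 h compound exposure of THP-1 cells; compounds (final up to 57.5 uM) added 1 h before LPS (250 ng/mL) and ATP (1.25 mM) stimulation; lower signal means less secretion.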
HT1080 IDH1KD tx: toxicity to HT-1080 IDH1 knockdown cells (counter line); HT-1080 IDH1 knockdown viability, ATP luminescence, 48 h; Potency, µM (top dose mostly 46.1 µM), for the others: top-dose activity, negative = toxicity, usual class: cytotoxic; actives 2% (n = 360,000);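 further: potency means the concentration at half of the fitted maximal effect; 0% = DMSO wells and -100% = cell-free medium wells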
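IDH1KD HT-1080 cells, 750/well, RPMI + 5% FBS; compound pinned after 2 h settling; 48 h, 37 °C; CellTiter-Glo luminescence; % activity normalised to DMSO and no-cell wells; curves fitted, classed by r2 and efficacy.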
HT1080-NT tox: kills 2HG-producing HT-1080-NT fibrosarcoma cells; HT-1080-NT fibrosarcoma viability, CellTiter-Glo ATP luminescence, 48 h; AID 686970; actives 1.6% (n = 360,000); Potency, µM (top dose mostly 46.1 µM), for inactives: top-dose activity, negative = less viability, most hits filed as cytotoxic;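 further: NT is the 2HG producing partner of a matched IDH1 knockdown line; potency means the concentration at half of the fitted maximal effect; 0% = DMSO-treated cells and -100% = media-only wells without cells; nearly all actives have a fitted effect of over 55% in size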
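Compounds were tested in concentration-response format on HT-1080-NT cells for 48 hours at 37 degrees C. Cell viability came from CellTiter-Glo luminescence; curves were classified by r2, response magnitude and activity.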
DT40 TDP1 CPT: growth inhibition of DT40 Tdp1-/-;hTDP1 cells with camptothecin (screen for TDP1 inhibitors); chicken DT40 Tdp1-/-;hTDP1 cells + 20 nM CPT, ATP luminescence, 48 h; actives 12% (n = 420,000); Potency, µM (titrated, usually from 46.2 µM), for inactives: at the highest dose activity change, negative = growth inhibition, hits mostly inhibitors; further: potency means the concentration at half of the fitted maximal effect; nearly all actives have a fitted effect of over 55% in size
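Chicken DT40 Tdp1-/- cells complemented with human TDP1, 400 cells/well, exposed to compounds plus 20 nM camptothecin for at least 48 h at 37 C; viability read as ATP content by CellTiter-Glo luminescence.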
DT40 TDP1 no CPT: qHTS for Inhibitors of human tyrosyl-DNA phosphodiesterase 1 (TDP1): qHTS in cells in absence of CPT. DT40 Tdp1-/- hTDP1 cells, no CPT, ATP luminescence, 48 h. Potency, µM (doses to about 46.2 µM), without a hit: at the top dose activity change, negative = growth inhibition, usual class: inhibitors. actives 15% (n = 420,000). AID 686978, 2013; further: potency means the concentration at half of the fitted maximal effect; nearly all actives have a fitted effect of over 55% in size
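Chicken DT40 Tdp1-/- cells complemented with human TDP1, screened without camptothecin (DMSO vehicle only), 400 cells/well. Compounds pin-transferred, cells incubated at 37 °C for at least 48 hr. Growth read as ATP-dependent luminescence (CellTiter-Glo, 30 min at RT).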
Starred values were filed as active, the others as inactive; ? = inconclusive; . = no result shown; [ ] = remark or other dose. An excerpt weighted towards active compounds, which were near 19% of everything screened. Unless noted, the call rests on the fitted dose curve; in most records, active means well fitted curve in the direction sought with a large enough effect; inconclusive means small, poorly fitted or top-dose-only effect, or another doubt; inactive means no such curve, though single readings can be large; an effect the other way counts as inactive or inconclusive. Unless noted, on the % scale 0 is the no-effect control and ±100 the full control effect.

SMILES	IL1B secr inh	HT1080 IDH1KD tx	HT1080-NT tox	DT40 TDP1 CPT	DT40 TDP1 no CPT
Cc1ccccc1Nc1c(-c2ccc(N3CCOCC3)cc2)nc2ccc(Br)cn12	.	.	.	11.6µM*	14.6µM*
CC1(C(=O)NS(=O)(=O)C2CC2)CCN(C(=O)COc2ccc(Cl)cc2Cl)C1 (stereo unspecified)	15.1	12.5%	?	-0.7%	1.7%
COc1ccc(N2CC(NC(=O)NC(C)(C)C)CC2=O)cc1 (stereo unspecified)	5.0	21.0%	20.6%	4.5%	-11.9%
COc1cc(/C=C2/C(=O)c3cccc([N+](=O)[O-])c3C2=O)c(Br)cc1O	32.5	18.4µM*	?	6.51µM*	5.17µM*
O=C(C[C@H]1C/C=C\CC[C@H](Cc2ccc(F)cc2)C(=O)O[C@@H](c2ccccc2)CNC1=O)N[C@H](CO)Cc1ccccc1	-15.1	-7.5%	-16.6%	?	?
CCC(C(=O)N(C)Cc1ccccc1)n1nc(C)c2sc3ccccc3c2c1=O (stereo unspecified)	.	.	.	?	16.4µM*
CC1CCC(N2CC(=O)N(C3CCCC3)C(c3ccc(Cl)cc3)C2=O)CC1 (stereo unspecified)	.	.	.	?	16.4µM*
COc1ccc(N2CCN(S(=O)(=O)CCNC(=O)COc3cccc(OC)c3)CC2)cc1	26.7	-5.1%	-6.3%	-17.0%	?
COc1ccccc1NC(=O)/C(N=Nc1ccc(C)c(S(=O)(=O)Nc2ccccc2Cl)c1)=C(\C)O	7.6	3.0%	1.8%	18.4µM*	18.4µM*
NC(=S)n1[nH]c(-c2ccc([N+](=O)[O-])cc2)c(N=Nc2cccc([N+](=O)[O-])c2)c1=O	35.5	0.82µM*	1.46µM*	?	?
COc1ccc(OC)c(NC(=O)CSc2c3c(nc4cc(Cl)ccc24)CCCC3)c1	.	.	.	?	23.1µM*
CC(C)c1ccc2oc(-c3ccc(NC(=O)c4ncn[nH]4)cc3)nc2c1	1.1	?	-2.9%	?	?
O=C(C[C@@H]1C/C=C/CC[C@H](Cc2ccc(F)cc2)C(=O)O[C@H](c2ccccc2)CNC1=O)NCCO	-2.0	-0.6%	13.9%	-0.6%	-10.1%
CC(C)C(=O)c1cn(CC(=O)NCc2ccc3c(c2)OCO3)c2ccccc12	-22.6	-7.3%	-6.5%	-28.3%	?
N#CC1=C(N)Oc2c(ccc3cccnc23)C1c1cccnc1 (stereo unspecified)	61.6	8.2µM*	7.31µM*	5.8µM*	5.17µM*
CCCCOc1ccc(C(O)(CCN2CCOCC2)c2ccccc2)cc1 (stereo unspecified)	1.9	0.0%	1.1%	?	?
O=C(CSCc1nc2cccnc2n1C1CCCCC1)NCc1cccc(Br)c1	.	.	.	16.4µM*	20.6µM*
CCOc1ccccc1CNC(=O)c1cnn(-c2ccc(C)cc2)c1-n1cccc1	.	.	.	?	20.6µM*
CN(C)CCNC(=O)C1(C)Cc2c(-c3cccc(C(F)(F)F)c3)ccnc2O1 (stereo unspecified)	0.0	?	?	-73.2%	6.51µM*
CCOC(=O)C1(Cc2ccc(OC)cc2)CCN(C(=O)c2cc(C)nn2C)CC1	22.3	14.6µM*	?	23.1µM*	18.4µM*
Cc1ccc2nc(-c3c[nH]c4ccccc34)c(Nc3ccc(F)cc3)n2c1	.	.	.	14.6µM*	18.4µM*
CCC[C@@H](CN1CCC[C@H]1CN1C(N)=NC[C@H]1CC(C)C)N1C[C@@H]([C@H](C)CC)N(CCCC2CCCC2)C1=N	-57.6*	-8.7%	-2.4%	20.6µM*	16.4µM*
COc1ccccc1C(=O)Nc1ccc2nc(SCCOc3ccccc3C)sc2c1	.	.	.	16.4µM*	18.4µM*
COc1ccccc1C1SCCN1S(=O)(=O)c1ccccc1 (stereo unspecified)	11.2	2.2%	0.6%	?	?
COc1ccc(CCN2C(=O)CN(C3CCCCCC3)C(=O)C2c2ccc(Cl)cc2)cc1OC (stereo unspecified)	.	.	.	?	18.4µM*
SMILES	IL1B secr inh	HT1080 IDH1KD tx	HT1080-NT tox	DT40 TDP1 CPT	DT40 TDP1 no CPT
CCOC(=O)N1CCN(c2ncnc3scc(-c4ccccc4)c23)CC1	-1.2	-25.8%	-3.1%	14.6µM*	8.2µM*
CC1C(=O)Nc2ccc(S(=O)(=O)Nc3ccccc3Br)cc2NC1=O (stereo unspecified)	38.4	2.6%	-0.9%	-5.9%	-26.9%
COc1ccc(O)c(CN2CCC3(CCC(CNC(=O)c4ccco4)O3)CC2)c1 (stereo unspecified)	.	.	.	-1.8%	-11.5%
CCCOc1ccc(C(O)(CCN2CCCCC2)c2ccccc2OC)cc1 (stereo unspecified)	-27.0	?	?	18.4µM*	14.6µM*
CC(=O)Nc1ccc(NC(=O)C(=O)N/N=C/c2cccnc2)cc1	35.0	-1.4%	-0.3%	-1.5%	0.6%
CC(=O)c1cc(-c2ccc(F)cc2)n(CCC(=O)NCc2ccccc2C)c1C	.	.	.	16.4µM*	?
CCOC(=O)CNC(=O)CSc1nnc(-c2c[nH]c3ccccc23)n1CC	17.1	6.5%	0.0%	-2.6%	-4.1%
CCN1C(=NCC2CC2)N[C@@H](c2cccc(C(F)(F)F)c2)C(C(=O)OC)=C1C	.	-7.8%	-9.9%	?	10.3µM*
O=C(Nc1cccc(Cl)c1)c1csc(COCCO)n1	17.3	5.6%	5.6%	-27.5%	-28.0%
O=C(c1ccc(S(=O)(=O)c2ccc(F)cc2)c([N+](=O)[O-])c1)N1CCCCCC1	-103.0*	?	-21.1%	3.26µM*	2.31µM*
COc1cccc(CCNC(=O)c2ccc(OC)c(OC3CCN(C(C)C)CC3)c2)c1	-10.4	3.2%	-2.9%	0.8%	0.6%
CCOC(=O)N1CCN(C(=O)CSCC(=O)Nc2nc(-c3ccccc3)cs2)CC1	-7.9	-15.3%	-7.2%	20.6µM*	?
O=C1C(Cl)=C(O)C2(Cl)C(Cl)=C(Cl)C12Cl (stereo unspecified)	6.5	5.9%	1.6%	-6.9%	-14.2%
CC1=C(C(=O)N(C(C)C)C(C)C)CC(CC(=O)NC2CCCC2)C(=O)N1CCC1=CCCCC1 (stereo unspecified)	?	12.6%	6.3%	?	23.1µM*
Cc1ccc(SCCC(=O)NC(C)C)cc1	-8.2	12.2%	16.3%	-4.9%	3.2%
Cc1ccc2ccccc2c1C(O)c1ncc(-c2ccccc2F)[nH]1 (stereo unspecified)	21.2	-14.1%	-26.3%	?	-27.4%
Cc1ccc2c(c1)c1c(c(=O)n(-c3ccccc3C)c(=O)n1CC(=O)NCC1CCCO1)n2C (stereo unspecified)	-24.1	0.0%	0.5%	?	?
Cc1cc(C)c2nc(NNC(=O)c3ccc(S(=O)(=O)N4CCCCC4)cc3)sc2c1	106.2	?	?	4.61µM*	3.26µM*

Compound activity deposited in PubChem BioAssay by National Center for Advancing Translational Sciences (NCATS).
